Screens from PubChem.
An excerpt weighted towards active compounds, which were near 9.3% of everything screened.
VACV mCherry inh: vaccinia inhibition (mCherry reporter) | Vaccinia virus mCherry reporter infection, fluorescence | Potency, µM (highest dose often 36.5 µM), actives largely listed as inhibitors | 0.63% of 310,000 active | AID 720579; calls by dose curve; tested in A549 cells; also: nearly all actives have a fitted effect of over 35% in size
Vaccinia Venus: vaccinia inhibition (Venus reporter); Vaccinia virus Venus reporter expression, fluorescence; Potency, µM (series often up to 36.5 µM), hits mostly inhibitors; 0.46% of 330,000 active; calls by dose curve; tested in A549 cells; also: nearly all actives have a fitted effect of over 30% in size
FMDV antiviral: antivirals against foot and mouth disease virus | FMDV antiviral cell-based qHTS | Potency, µM (doses to about 57.9 µM), usual class: inhibitors | 1.2% of 410,000 active; calls by dose curve; tested in HEK293T cells; also: read-out not given here; nearly all actives have a fitted effect of over 45% in size
HCMV inh: human cytomegalovirus inhibition; HFF cells, HCMV-luciferase reporter, 72 h; active compounds read low; activity change, negative = inhibition, % at 57.5 µM; 4.5% of 410,000 active; AID 1259415; in the data active = activity change below about -60%; inconclusive = no clear call, values can overlap the other calls; inactive = above about -39%
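Two-dose cell screen: HFF monolayers treated with compounds and infected with luciferase-expressing HCMV at 1 PFU/cell, 72 h at 37C, then lysed for luciferase measurement.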
Sm TGR block: inhibitors of Schistosoma mansoni thioredoxin glutathione reductase | Potency, µM (titrated, usually from 114 µM), most hits filed as inhibitors | purified TGR, DTNB reduction, TNB absorbance 405 nm | 3% of 360,000 active | Q962Y6 | AID 485364; also: nearly all actives have a fitted effect of over 60% in size
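First, TGR (20 nM dispensed) and NADPH were mixed with compound. Second, a 15 min room-temperature incubation followed. Third, further NADPH and then DTNB were added to start the reaction. Finally, TNB absorbance was monitored kinetically.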
HCV inh: blocks hepatitis C virus. 3.4% of 340,000 active. Huh7.5.1 HCVcc-Cre infection, luciferase reporter, 44 h. Potency, µM (titrated, usually from 41.8 µM), most hits filed as inhibitors
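A cell-based infection assay in which seeded cells (1,000 per well) receive test compound after 4 h, are inoculated with HCVcc-Cre at approximately 0.5 moi, and are incubated 44 h before luminescence detection.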
Each line names hits and unclear results; the compound was inactive in the other large screens. Unless noted, calls follow the shape of the dose curve; as a rule, active = well fitted curve in the direction sought with a large enough effect; inconclusive = small, poorly fitted or top-dose-only effect, or another doubt; inactive = no such curve, though single readings can be large; an effect the other way counts as inactive or inconclusive.

O=C1NC2(CCC3(CC2)OCCO3)NN1c1ccccc1	none
CCOC(=O)CSc1nc2c(sc(=S)n2-c2ccccc2OC)c(=O)n1Cc1ccco1	HCV inh 2.8µM (no result: VACV mCherry inh, Vaccinia Venus)
O=C(CSCc1ccccc1)N/N=C/c1cc2c(cc1Br)OCO2	HCMV inh -72.9, HCV inh inconclusive
Fc1ccc(C(c2nnnn2Cc2cccs2)N2CCN(c3ccccc3)CC2)cc1 (stereo not given)	HCV inh inconclusive
COc1ccc(N2C(=O)CC(N3CCCC4CCCCC43)C2=O)cc1 (stereo not given)	Sm TGR block 11µM
O=C(NNc1ncnc2c1cnn2-c1ccccc1)c1cccc(Cl)c1	none (no result: HCV inh)
CCCCCOC(=O)C1=C(C)NC(=O)NC1c1ccc(N(C)C)cc1 (stereo not given)	none (no result: VACV mCherry inh, Vaccinia Venus)
COc1ccc(C(=O)c2c[nH]c(C(=O)NCc3cccnc3)c2)cc1	none (no result: VACV mCherry inh)
C/C(O)=C(/C#N)c1nc2ccccc2[nH]1	Vaccinia Venus inconclusive (no result: VACV mCherry inh)
COC(=O)c1ccccc1NC(=O)c1nc(S(=O)(=O)Cc2ccccc2F)ncc1Cl	none (no result: HCV inh)
Oc1cccc(/C=N/n2c(C3CCCCC3)n[nH]c2=S)c1	HCV inh 2.2µM
COc1cc2c(cc1OC)C(c1ccccc1)N(Cc1ccc(S(=O)(=O)NC(=O)c3ccco3)cc1)CC2 (stereo not given)	none (no result: Sm TGR block, HCV inh)
O=C(Nc1ccccc1C(=O)NCc1ccccc1)c1ccccc1Br	HCV inh inconclusive
CCOc1ccccc1C(=O)Nc1nnc(COC)s1	HCV inh 7.08µM
O=C(Cc1cccc2ccccc12)NCC(=O)N1CCN(Cc2cccc(C(F)(F)F)c2)CC1	FMDV antiviral inconclusive, HCMV inh -62, HCV inh 5.6µM (no result: VACV mCherry inh, Vaccinia Venus)
C#CCOCCOCCOCCNc1nc(N2CCN(C(=O)[C@H](CCC(=O)O)n3cc(C(N)CC(C)C)nn3)CC2)nc(N2CCN(C(=O)[C@H](CCC(=O)O)n3cc(C(N)[C@H](C)CC)nn3)CC2)n1 (stereo not given in full)	Sm TGR block 31.6µM (no result: HCMV inh)
O=C(c1ccc2ncsc2c1)N1CCN(c2nc3ccccc3s2)CC1	VACV mCherry inh inconclusive, FMDV antiviral inconclusive, HCMV inh -73.8, HCV inh 5.62µM
COc1ccc(/C=N/NC(=O)c2cc(C)oc2C)cc1OC	none
Cc1cc(N2CCOCC2)nc2ccc(NC(=O)CCC(=O)N3CCCCC3)cc12	none (no result: VACV mCherry inh, Vaccinia Venus)
Cc1cccc(N2CCN(C(=O)c3c(C)nn(Cc4ccccc4Cl)c3C)CC2)c1C	Vaccinia Venus inconclusive, FMDV antiviral 35µM, HCMV inh inconclusive, HCV inh 32µM (no result: VACV mCherry inh)
O=C(CSCc1ccccc1)N/N=C/c1ccc(OCC(=O)N2CCCCC2)cc1	FMDV antiviral inconclusive, HCMV inh -67.6
Cc1nc2sc(C(c3ccccc3)N3CC(C)OC(C)C3)c(O)n2n1 (stereo not given)	none
Cc1ccc(-c2nc(CS(=O)CC(=O)NCc3ccccc3)c(C)o2)cc1 (stereo not given)	VACV mCherry inh inconclusive, Sm TGR block 40µM
NC(=O)c1c(NC(=O)c2ccc([N+](=O)[O-])o2)sc2c1CCCC2	VACV mCherry inh inconclusive, HCV inh inconclusive
CCOc1ccc(CCNC(=O)CS(=O)Cc2nc(-c3ccc(OC)c(OC)c3)oc2C)cc1OCC (stereo not given)	Sm TGR block 50µM, HCV inh inconclusive (no result: VACV mCherry inh, Vaccinia Venus)
COc1ccccc1Cc1c(-c2ccco2)nc2ccc(Cl)cn12	none (no result: Sm TGR block, HCV inh)
Cc1cc(F)ccc1NC(=O)Cn1nc(N2CCN(c3ccccc3)CC2)ccc1=O	none (no result: HCV inh)
Cc1nn(-c2ccccc2)c(C)c1NC(=O)COc1ccc(Br)cc1Cl	FMDV antiviral 22µM, HCMV inh inconclusive, HCV inh inconclusive
O=C(NNC(=O)C12CC3CC(CC(C3)C1)C2)c1cnccn1	HCMV inh inconclusive
Cc1cc(C2=NNC(=NC3CC3)SC2)c(C)n1-c1ccccc1F	FMDV antiviral 0.01µM, HCMV inh -97, HCV inh 11µM (no result: VACV mCherry inh, Vaccinia Venus)
Cc1ccc(-c2nc(CS(=O)CC(=O)NCc3ccccn3)c(C)o2)cc1 (stereo not given)	Sm TGR block 56µM
O=C(c1ccco1)N(CCCN1CCOCC1)c1nc(-c2ccc(Cl)cc2)cs1	FMDV antiviral inconclusive, HCV inh 11.2µM
COc1ccc(N(C)C(=O)c2cc3c(s2)-c2ccccc2S(=O)(=O)C3)cc1	HCV inh inconclusive
COc1ccc(N=c2ssnc2Cl)cc1	Sm TGR block 56µM (no result: HCMV inh)
O=C(O)/C=C/C(O)c1ccc(Cl)cc1 (stereo not given)	Sm TGR block 25µM
CCCN1CCN(C(=O)c2ccc(F)c(S(=O)(=O)N3CCOCC3)c2)CC1	none (no result: VACV mCherry inh, Vaccinia Venus)
O=C(C(=O)N1CCc2ccccc2C1)c1cn(CC(=O)N2CCCC2)c2ccccc12	HCMV inh inconclusive
CC12CC[C@H]3[C@@H](CCC4(O)C[C@H](O)CCC34/C=N/NC(=O)Cc3ccccc3)C1(O)CCC2C1=CC(=O)OC1 (stereo not given in full)	VACV mCherry inh inconclusive, Vaccinia Venus inconclusive, HCMV inh -65.7
CC(C)(C)c1ccc(OCC(=O)Nc2ccc(C(=O)OC3CCCCC3)cc2)cc1	Sm TGR block inconclusive (no result: HCV inh)
CC(C)(C)c1ccc(OCC(=O)Nc2ccc(Cl)cc2C(=O)c2ccccc2)cc1	none (no result: HCV inh)
COc1ccc(Cl)cc1NC(=O)c1c(NCc2cccnc2)sc2c1CCCC2	Sm TGR block 20µM (no result: HCV inh)
COC(=O)c1c(NC2=NS(=O)(=O)c3ccccc32)sc2c1CCC(C(C)(C)C)C2 (stereo not given)	none (no result: Sm TGR block)
S=C(NCc1ccco1)Nc1ccccc1Cl	Sm TGR block 7.9µM, HCV inh inconclusive (no result: VACV mCherry inh, Vaccinia Venus)
Cc1ccc(N2NC3(CCN(C(N)=O)CC3)NC2=O)cc1	VACV mCherry inh inconclusive, Sm TGR block 40µM
COCc1c(C(=O)N/N=C/c2ccncc2)nnn1-c1nonc1N	none
Cc1ccc(S(=O)(=O)Oc2ccc(/C=C3/N=C(c4ccccc4)OC3=O)cc2)cc1	HCV inh inconclusive
CCCN1C2CCCC1CC(NC(=O)c1ccccc1OC)C2 (stereo not given)	none
CC(NCC(O)COc1ccc(Br)cc1)c1ccccc1 (stereo not given)	HCV inh inconclusive (no result: VACV mCherry inh, Vaccinia Venus)
COc1ccc(C(=O)C[n+]2ccc(Cl)c3ccc(Cl)cc32)cc1	none (no result: FMDV antiviral, HCMV inh, Sm TGR block, HCV inh)
Cc1ccc(-c2cc(C(=O)NCCCN3CCOCC3)c3ccccc3n2)cc1	none
COC(=O)c1cc(OC)c(OC)cc1NC(=O)c1ccc(C)o1	HCV inh inconclusive (no result: VACV mCherry inh, Vaccinia Venus)
O=c1c(Br)c(N2CCCC2)cnn1-c1ccccc1	none
Cc1cc(Nc2ccccc2)nc(-c2ccccc2O)n1	Vaccinia Venus inconclusive, HCV inh 0.63µM (no result: VACV mCherry inh)
